Laboratory results reported in PubChem BioAssay (EPA / NIEHS).
Records with an inconclusive call do not appear. The source made the active and inactive calls. How the source made its calls: active means hit-call score of the fitted dose curve at least 0.9, where 1 is the maximum; inconclusive means response in the unintended direction; inactive means score below 0.9.

Columns and labels:
[1] = system: chicken Androgen Receptor (AR), gene 422165; assay: ATG_chAR_XSP1: Attagene TRANS-FACTORIAL Multi-Species (XSP1) HepG2 Assay for chicken Androgen Receptor (AR) (AID 2283768)
Summary of the method: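 HepG2 cells transiently transfected with multiplexed GAL4-UAS reporter units expressing chimeric chicken AR-Gal4; 3 nM 6-alpha-fluorotestosterone for partial AR stimulation; 24 h after dosing, reporter mRNA by RT-PCR and capillary electrophoresis, gain-of-signal versus DMSO.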

[2] = target: zebrafish Estrogen Receptor (ESR1), esr1 (gene 259252) (UniProt P57717); assay: ATG_zfER1_XSP1: Attagene TRANS-FACTORIAL Multi-Species (XSP1) HepG2 Assay for zebrafish Estrogen Receptor (ESR1) (AID 2283772)
Summary of the method: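 HepG2 cells were transiently transfected with multiplexed GAL4-UAS reporter units driven by chimeric NR-GAL4 proteins, dosed for 24 h with 3 nM 6-alpha-fluorotestosterone present, and reporter mRNA quantified by RT-PCR and capillary electrophoresis versus DMSO.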

[3] = system: zebrafish Estrogen Receptor (ESR2B), gene 317733; assay: ATG_zfER2b_XSP1: Attagene TRANS-FACTORIAL Multi-Species (XSP1) HepG2 Assay for zebrafish Estrogen Receptor (ESR2B) (AID 2283773)
Summary of the method: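 Gain-of-signal endpoint relative to DMSO: reporter transcript levels quantified by RT-PCR and capillary electrophoresis after 24 h compound exposure of HepG2 cells expressing a zebrafish ER2b-Gal4 chimera.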

[4] = system: frog Estrogen Receptor (ESR2), gene 100174814; assay: ATG_frER2_XSP1: Attagene TRANS-FACTORIAL Multi-Species (XSP1) HepG2 Assay for frog Estrogen Receptor (ESR2) (AID 2283774)
Summary of the method: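 Transactivation of an exogenous receptor-Gal4 fusion is tracked in transfected HepG2 cells via induced reporter transcript levels. After 24 h treatment, RT-PCR with capillary electrophoresis quantifies signal gain over DMSO.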

[5] = target: Luciferin 4-monooxygenase (Photinus pyralis) (UniProt P08659); assay: CCTE_Simmons_QuantiLum_inhib_2: CCTE's Firefly Luciferase Inhibition Assay, Simmons Lab (AID 2283767);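 on AC50: potency for inhibitors that lower luciferase luminescence relative to DMSO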
Summary of the method: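 Luminescence loss relative to DMSO vehicle defines inhibition; detection reagent containing 150 uM D-luciferin and 147 uM dATP (final, pH 7.8) is injected immediately before each read. Enzyme is preincubated with an 8-point titration (5 nM–87.5 uM final) for 30 min at 37C.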

[6] = system: zebrafish Androgen Receptor (AR), gene 100005148; assay: ATG_zfAR_XSP1: Attagene TRANS-FACTORIAL Multi-Species (XSP1) HepG2 Assay for zebrafish Androgen Receptor (AR) (AID 2283771)
Summary of the method: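 HepG2 cells were transiently transfected with a zebrafish AR-GAL4 reporter system and partially stimulated with 3 nM 6-alpha-fluorotestosterone. Reporter mRNA was measured after 24 h dosing by RT-PCR with capillary electrophoresis, and gain-of-signal was fitted relative to DMSO.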

[7] = ArunA_Migration_hNC: ArunA Biomedical's Oris Neural Crest (hNC) Cell Migration Assay (AID 2283755)
Method: ArunA_Migration_hNC is a cell-based, single-readout assay that uses human H9-derived embryonic neural crest stem cells (hNC). Measurements were taken 72 hours after chemical dosing in a 96-well plate.ArunA_Migration_hNC is an assay component measured from the ArunA_Migration_hNC assay. It is designed to make measurements of cell migration, a form of distribution reporter, as detected with fluorescence intensity signals by HCS Fluorescent Imaging technology. Data from the assay component ArunA_Migration_hNC was analyzed at the endpoint, ArunA_Migration_hNC, in the positive analysis fitting direction relative to DMSO as the negative control and baseline of activity. Using a type of distribution reporter, loss-of-signal activity can be used to understand the cell migration. To generalize the intended target to other relatable targets, this assay endpoint is annotated to the neurodevelopment intended target family, where the subfamily is migration.
To assess the hNP and hNC migration and cell titer endpoints, 60,000 cells per well were plated onto Matrigel in basal growth medium with LIF and bFGF in a 96-well plate format. Plates were incubated for 16 h at 37C followed by a 72 h exposure to chemical in the test medium. For the migration endpoints, cells were seeded and incubated in presence of 'seeding stoppers' to prevent cell migration and growth into the detection zone. At the beginning of chemical exposure, stoppers were removed, and growth medium was replaced with test medium. In the case of the stopper control wells, stoppers remained in place following replacement of growth medium with test medium. […] Cell viability in the detection zone was quantitated using a Flexstation3 microplate reader (ex494 nm/em 517 nm). Corresponding cell titer endpoints were assessed for the hNP and hNC cells using the Promega CellTiter Aqueous One Solution Cell Proliferation Assay (Cat no. G3581; CellTiter 96). Finally, to gain insight into the mechanisms by which cells migrate into the detection zone, Ki-67 expression was quantified for 10 additional chemicals in the hNP and hNC systems. […]

[8] = ArunA_NOG_NucleusCount: ArunA Biomedical's Neurite Outgrowth (NOG) Assay for Nucleus Count (AID 2283756)
Method: ArunA_NOG (Neurite Outgrowth) is a cell-based, image-based assay that uses human H9-derived embryonic differentiated neurons (hNN). Measurements were taken 48 hours after chemical dosing in a 96-well plate.ArunA_NOG_NucleusCount is an assay component measured from the ArunA_NOG assay. It is designed to make measurements of viability related to the number of neurons, using a form of viability reporter, as detected with fluorescence intensity signals by HCS Fluorescent Imaging technology. Data from the assay component ArunA_NOG_NucleusCount was analyzed at the endpoint, ArunA_NOG_NucleusCount, in the positive analysis fitting direction relative to DMSO as the negative control and baseline of activity. […]
(§1) Chemical treatment: Differentiated hNN cells were seeded and immediately exposed to test medium for 48 h. Following chemical exposure, cell bodies were stained with Hoechst 33,258 to quantitate viable neuron count and neurites were labeled with bIII-tubulin/DyLight1 488. High content imaging assessed the neurite outgrowth endpoints: neurite total length per neuron (um), neurite count per neuron, and branch points per neurite using the methods described in (Harrill et al 2010). […] Plates were then loaded into a Cellomics ArrayScan VTI HCS reader high-content imaging system (ThermoFisher Scientific, Waltham, MA) for automated image acquisition and morphometric analyses. […]

[9] = ArunA_NOG_NeuritesPerNeuron: ArunA Biomedical's Neurite Outgrowth (NOG) Assay for Neurites Per Neuron (AID 2283758)
Method: ArunA_NOG (Neurite Outgrowth) is a cell-based, image-based assay that uses human H9-derived embryonic differentiated neurons (hNN). Measurements were taken 48 hours after chemical dosing in a 96-well plate.ArunA_NOG_NeuritesPerNeuron is an assay component measured from the ArunA_NOG assay. It is designed to make measurements of neurite outgrowth related to number of neurites per neuron, using a form of morphology reporter, as detected with fluorescence intensity signals by HCS Fluorescent Imaging technology. Data from the assay component ArunA_NOG_NeuritesPerNeuron was analyzed at the endpoint, ArunA_NOG_NeuritesPerNeuron, in the positive analysis fitting direction relative to DMSO as the negative control and baseline of activity. […]
as §1, with “Fixed integration times” for “Plates were then loaded into a Cellomics ArrayScan VTI HCS reader high-content imaging system (ThermoFisher Scientific, Waltham, MA)”, “for” for “for automated”, “in each channel were determined by manual sampling of control-treated wells across multiple plates.” for “and morphometric analyses.”

zebrafish Estrogen Receptor (ESR1), esr1 (gene 259252), sequence (P57717 whole entry, looked up, the tested form may be a part): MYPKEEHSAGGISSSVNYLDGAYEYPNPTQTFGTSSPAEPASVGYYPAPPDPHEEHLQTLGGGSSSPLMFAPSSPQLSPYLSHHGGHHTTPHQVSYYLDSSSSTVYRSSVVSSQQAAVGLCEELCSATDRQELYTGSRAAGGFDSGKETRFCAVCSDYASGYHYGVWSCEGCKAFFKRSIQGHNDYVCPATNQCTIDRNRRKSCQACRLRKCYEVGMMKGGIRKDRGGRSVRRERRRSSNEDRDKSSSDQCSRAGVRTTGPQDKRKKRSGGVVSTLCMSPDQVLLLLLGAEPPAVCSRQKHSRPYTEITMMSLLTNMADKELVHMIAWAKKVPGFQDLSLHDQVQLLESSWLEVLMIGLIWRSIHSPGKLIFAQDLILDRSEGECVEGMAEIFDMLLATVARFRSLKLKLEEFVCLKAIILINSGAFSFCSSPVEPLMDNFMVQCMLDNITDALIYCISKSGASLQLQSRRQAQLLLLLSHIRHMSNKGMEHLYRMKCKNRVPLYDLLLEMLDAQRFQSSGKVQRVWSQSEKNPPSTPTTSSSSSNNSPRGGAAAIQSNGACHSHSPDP
Luciferin 4-monooxygenase (Photinus pyralis), sequence (P08659 whole entry, looked up): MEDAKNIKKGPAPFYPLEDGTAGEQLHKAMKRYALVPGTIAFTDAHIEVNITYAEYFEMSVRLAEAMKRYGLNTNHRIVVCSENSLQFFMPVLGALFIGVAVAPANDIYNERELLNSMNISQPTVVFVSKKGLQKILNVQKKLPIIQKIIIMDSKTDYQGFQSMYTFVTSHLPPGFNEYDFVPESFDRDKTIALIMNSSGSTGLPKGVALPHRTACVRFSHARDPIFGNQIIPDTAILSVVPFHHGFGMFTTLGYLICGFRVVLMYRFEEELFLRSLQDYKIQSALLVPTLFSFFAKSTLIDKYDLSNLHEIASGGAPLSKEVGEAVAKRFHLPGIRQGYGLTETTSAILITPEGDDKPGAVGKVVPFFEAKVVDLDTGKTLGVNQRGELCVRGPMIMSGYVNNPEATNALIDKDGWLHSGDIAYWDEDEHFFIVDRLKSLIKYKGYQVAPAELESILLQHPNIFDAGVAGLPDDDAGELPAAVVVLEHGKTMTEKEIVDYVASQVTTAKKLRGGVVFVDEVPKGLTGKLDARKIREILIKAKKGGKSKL

Structure (SMILES): Cc1c(COC(=O)[C@@H]2[C@H](/C=C(\Cl)C(F)(F)F)C2(C)C)cccc1-c1ccccc1
- outcome [1]: inactive
- outcome [2]: inactive
- AC50 [3]: 69.1 µM (active)
- AC50 [4]: 100 µM (active)

Structure (SMILES): CC(C)=CC1C(C(=O)OCc2coc(Cc3ccccc3)c2)C1(C)C (centres undefined)
- outcome [5]: inactive

Structure (SMILES): CCN(CC)C(=O)C(C)Oc1cccc2ccccc12 (centres undefined)
- AC50 [5]: 0.739 nM (active)
- outcome [2]: inactive
- AC50 [3]: 27.1 µM (active)
- AC50 [4]: 27.4 µM (active)

Structure (SMILES): CCOc1nc(F)cc2nc(S(=O)(=O)Nc3c(Cl)cccc3Cl)nn12
- outcome [5]: inactive

Structure (SMILES): CC1(C)C(C=C(Cl)Cl)C1C(=O)OC(C#N)c1cccc(Oc2ccccc2)c1 (centres undefined)
- outcome [1]: inactive
- outcome [2]: inactive
- AC50 [3]: 72.5 µM (active)
- AC50 [4]: 27.3 µM (active)

Structure (SMILES): CSC(=O)c1c(C(F)F)nc(C(F)(F)F)c(C(=O)SC)c1CC(C)C
- outcome [6]: inactive
- outcome [2]: inactive
- AC50 [3]: 32.3 µM (active)
- AC50 [4]: 0.955 µM (active)

Structure (SMILES): COc1ccc(-c2ccccc2)cc1NNC(=O)OC(C)C
- outcome [7]: inactive
- outcome [8]: inactive
- AC50 [5]: 556 nM (active)

Structure (SMILES): O=c1n(Cl)c(=O)n(Cl)c(=O)n1Cl
- outcome [5]: inactive

Structure (SMILES): CC(C)C1(C)N=C(c2ncccc2C(=O)O)NC1=O (centres undefined)
- outcome [7]: inactive
- outcome [8]: inactive
- outcome [9]: inactive

Structure (SMILES): CS(=O)(=O)c1ccc(C(=O)C2C(=O)CCCC2=O)c([N+](=O)[O-])c1
- outcome [5]: inactive

Structure (SMILES): CCNC(=O)NC(=O)C(C#N)=NOC
- outcome [5]: inactive

Structure (SMILES): CCOP(=S)(OCC)Oc1nc(Cl)n(C(C)C)n1
- outcome [5]: inactive

Structure (SMILES): COC(=O)NC(=S)Nc1ccccc1NC(=S)NC(=O)OC
- outcome [5]: inactive

Structure (SMILES): CCOP(=O)(OCC)Oc1nc(Cl)c(Cl)cc1Cl
- outcome [5]: inactive

Structure (SMILES): COP(=S)(OC)Oc1ccc([N+](=O)[O-])c(C)c1
- outcome [5]: inactive
- outcome [2]: inactive
- AC50 [3]: 74.4 µM (active)
- AC50 [4]: 65.9 µM (active)
